In PubChem BioAssay (Tox21):
Inconclusive results are not listed. Active and inactive are the calls of the source. The call rests on the fitted dose curve; in most records, active means well fitted activation curve with a large enough effect in the signal ratio in the repeat runs (not every such curve was filed as active); inconclusive means weak or mixed curves; inactive means flat fitted curve, though single readings scatter; the % refers to the signal ratio.

Test: qHTS assay to identify small molecule agonists of H2AX (AID 1224845)
Conditions: CHO-K1 phospho-H2AX Ser139 HTRF, 3 h; series mostly up to 154 µM; activation (H2AX phosphorylation): at the top concentration
Source text: National Center for Advancing Translational Sciences [NCATS]
NIH Chemical Genomics Center [NCGC]
U.S. Environmental Protection Agency [EPA]
National Institutes of Environmental Health Sciences [NIEHS]
National Toxicology Program [NTP]
U.S. Food and Drug Administration [FDA]
HTRF phospho-H2AX (Ser139) assay (Cisbio Bioassays, US) enables the quantitative detection of the histone variant H2AX when phosphorylated on serine 139. When double-stranded DNA breaks, either by ionizing radiation or endogenous physiological processes, H2AX becomes phosphorylated at Ser139. This phospho-Ser139 serves as a sensitive biomarker for the detection of such breaks, localizing the site of DNA repair. So, HTRF phospho-H2AX Ser139 is a pertinent assay to study genome stability, the cell cycle, DNA repair, and it serves as a biomarker for cancer, and to understand aging. Wild type CHO-K1 cells were used to identify the inducers of Phospho-H2AX Ser 139 from the Tox21 10K compound collections.
Tox21 Assay Protocol Summary:
The CHO-K1 cells suspended in culture medium containing 10% FBS were dispensed at 1000 cells/ 3 ul/well in 1536-well white wall/solid bottom plates (Greiner Bio-One North America, NC) using a Multidrop Combi (Thermo Fisher Scientific Inc., Waltham, MA). After the assay plates were incubated at 37C overnight, 23 nl of compounds at 15 concentrations (from 5-48 columns) or positive control (from 1 to 4 columns) were transferred to the assay plates using a Pintool station (Wako, San Diego, CA) into each well resulting in a final DMSO concentration of 0.76%. After 3hr incubation at 37C, 1 uL/well Supplemented Lysis buffer (diluted 100 fold blocking reagent in lysis buffer) (HTRF Phospho-H2A.X (S139) Assay kit from Cisbio US Inc., Bedford, MA) was added using a Flying Reagent Dispenser (FRD) (Aurora Discovery, CA). After 10sec spin at 1000 rpm in a plate centrifuge, the assay plates were incubated at room temperature for 30 min. Then followed by the addition of 1 uL/well detection buffer (containing a mixture of two antibodies, one labeled with cryptate, Anti pH2AX (S139)-K and another labeled with d2, Anti H2AX-d2) using FRD. After incubation at room temperature for 24 hr, the time resolved fluorescence at excitation 320 nm and emissions at 665 nm and 620 nm was measured using an Envision plate reader (PerkinElmer, Waltham, MA).
On the % scale 0 is the no-effect control and ±100 the full control effect; potency means the concentration at half of the fitted maximal effect.

Structure (SMILES) | activation (H2AX phosphorylation) | Potency
CC[C@@H](CO)NCCN[C@@H](CC)CO | 0.632% [at 70.9 µM] (inactive) | 
COC(C)(C)OC | 0.0214% (inactive) | 
Cc1cccc(C)c1NC(=O)c1cc(S(N)(=O)=O)c(Cl)cc1O | 0.19% [at 70.9 µM] (inactive) | 
CCCC(=O)OC(=O)CCC | -0.756% (inactive) | 
CCC(CO)(CO)CO | 1.04% (inactive) | 
CC(C)c1ccc(C(=O)N=C(N)N)cc1S(C)(=O)=O | -1.42% [at 70.9 µM] (inactive) | 
BrC(Br)C(Br)Br | -0.296% (inactive) | 
C=Cc1ccc(OC(C)=O)cc1 | 6.91% (inactive) | 
Nc1ccn([C@H]2CS[C@@H](CO)O2)c(=O)n1 | 0.255% (inactive) | 
CCCCCCCCCCCCCCCC(=O)OCC | -1.33% (inactive) | 
COC1CCC=CO1 (stereo not given) | 2.4% (inactive) | 
Cc1cn([C@H]2C[C@H](F)[C@@H](CO)O2)c(=O)[nH]c1=O |  | 43.8 nM (active)
CCCCCCCC(=O)OCCCCCC | 0.448% (inactive) | 
CCCCCCCCCCCSCC(=O)O | 4.66% (inactive) | 
CCCCCCC(CO)CCCC (stereo not given) | -0.327% (inactive) | 
O=C1c2ccccc2C(=O)c2c(O)ccc(O)c21 | 0.973% (inactive) | 
OCC(CO)n1cnc(-c2ccc(F)cc2)c1-c1ccnc(Oc2ccccc2)n1 | -3.31% (inactive) | 
NC(=O)c1ccccc1[N+](=O)[O-] | -2.19% (inactive) | 
O=C(Nc1ccc(C(=O)O)c(O)c1)c1ccccc1 | -0.293% [at 70.9 µM] (inactive) | 
CCC(Cl)CC(Cl)C(Cl)C(Cl)C(Cl)C(C)Cl (stereo not given) | -1.57% [at 31.6 µM] (inactive) | 

Structure (SMILES) | activation (H2AX phosphorylation) | Potency
CC(=O)NCCO | -1.04% (inactive) | 
CN1CCCN(C(c2ccccc2)c2ccc(Cl)cc2)CC1 (stereo not given) | 4.32% [at 70.9 µM] (inactive) | 
CCSC(=O)N(CC)CC | 0.373% (inactive) | 
O=[N+]([O-])c1ccc2ncccc2c1 | -0.566% (inactive) | 
O=C1[C@@H]2[C@H]3CC[C@H](C3)[C@@H]2C(=O)N1CCCCN1CCN(c2ncccn2)CC1 | -2.71% [at 70.9 µM] (inactive) | 
CC(=O)OC(C)C[N+](C)(C)C (stereo not given) | 0.862% [at 70.9 µM] (inactive) | 
COC(CC(C)CCCC(C)(C)O)OC (stereo not given) | 0.915% (inactive) | 
CCCCC[C@H](O)/C=C/[C@H]1[C@H](O)CC(=O)[C@@H]1C/C=C\CCCC(=O)O | -0.658% [at 70.9 µM] (inactive) | 
O=C1OC[C@H](Cc2cccc(O)c2)[C@H]1Cc1cccc(O)c1 | -1.13% [at 70.9 µM] (inactive) | 
COc1ccc(C2C(=O)c3ccccc3C2=O)cc1 | -1.48% [at 70.9 µM] (inactive) | 
CC1=C2[C@@H]([C@H](C)CC[C@H]2/C=C(\C)C(=O)O)[C@H](O)C1 | 0.294% (inactive) | 
CCNc1nc(N)nc(Cl)n1 | 0.716% (inactive) | 
O=C(O)CO | 2.72% (inactive) | 
O=C(O)c1cc(Cl)cc(Cl)c1O | 0.799% (inactive) | 
CCN(CC)CCOc1ccccc1C(=O)CCc1ccccc1 | -0.0707% [at 70.9 µM] (inactive) | 
CSCC[C@H](NC(=O)[C@H](Cc1c[nH]c2ccccc12)NC(=O)CCNC(=O)OC(C)(C)C)C(=O)N[C@@H](CC(=O)O)C(=O)N[C@@H](Cc1ccccc1)C(N)=O | -3.62% [at 70.9 µM] (inactive) | 
CCC(C)(C)C(=O)O | -2.32% (inactive) | 
CC(=O)Oc1cccc(O)c1 | 1.46% [at 70.9 µM] (inactive) | 
Cc1ccc(S(=O)(=O)NC(=O)NC2CCCCC2)cc1 | 0.29% [at 70.9 µM] (inactive) | 
O=S(=O)(O)CO | 0.634% (inactive) | 
